The nature of assay [1]: NCI Yeast Anticancer Drug Screen. Data for the rad50 strain (AID 155).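 Note: 0% = growth of vehicle-only cultures of the same strain.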 The following applies: S. cerevisiae rad50 strain growth inhibition, active compounds read high. The method in brief:
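Cells are treated with compound, grown, and their growth is then scored against vehicle-only cultures of the same repair-deficient yeast strain.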

A short description of assay [2]: NCI Yeast Anticancer Drug Screen. Data for the mec2-1 strain (AID 157). The settings on record: S. cerevisiae mec2-1 strain, active compounds read high. The method in brief:
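Each compound was tested on mec2-1 yeast, a strain altered in DNA damage repair or cell cycle control. Growth inhibition is reported relative to vehicle.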

A short description of assay [3]: NCI Yeast Anticancer Drug Screen. Data for the sgs1 mgt1 strain (AID 161).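 Note: 0% = growth of cultures given vehicle only.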 The settings on record: S. cerevisiae sgs1 mgt1 strain, active compounds read high. The method in brief: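 Mutant yeast exposed to compound; growth scored against vehicle-only wells.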
Assay [4] is described as follows: NCI Yeast Anticancer Drug Screen. Data for the cln2 rad14 strain (AID 165).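 Note: 0% = growth equal to vehicle treated cultures.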 The settings on record: S. cerevisiae cln2 rad14 strain, active compounds read high. The method in brief: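 Test compounds were added to cln2 rad14 yeast cultures; inhibition of growth was then determined by comparison with vehicle treatment.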
Assay [5] in a line: NCI Yeast Anticancer Drug Screen. Data for the bub3 strain (AID 167). The following applies: S. cerevisiae bub3 mutant strain, active compounds read high. The method in brief:
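Part of a panel of yeast mutants defective in DNA damage repair or cell cycle regulation. Each strain is grown with compound, and inhibition is calculated relative to solvent-treated cultures.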

Assay [6] in a line: NCI Yeast Anticancer Drug Screen. Data for the mlh1 rad18 strain (AID 175). The settings on record: S. cerevisiae mlh1 rad18 strain growth inhibition, active compounds read high. The method in brief: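 Inhibition values reflect reduced growth of mutant yeast versus vehicle-treated controls following compound exposure; the mutations affect DNA damage repair.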
The mark [7] stands for this setting: at 5.0 µM (retest, dose inferred, filed as 0.5).
Where [8] appears, read: at 50.0 µM (retest, dose inferred, filed as 5.0).

The panel holds about 79,000 compounds, 15% with a hit somewhere; the sample as a whole holds those more often. Values without a mark were called inactive. The source made the active and inactive calls. Cut-off read from the data, not from the text of the source: active = growth inhibition above about 70%; inactive = the rest.

Consider `COc1ccc(-n2cc(-c3ccc(Cl)cc3)c3c(N)ncnc32)cc1`, for which the growth inhibition in assay [1] (setting [7]) is 20%; in assay [1] (setting [8]), 99% (active); in assay [1] (at 50.0 µM) it was 95.6% (active); in assay [2] (setting [7]), 23%; in assay [2] (setting [8]), 99% (active); in assay [2] (at 50.0 µM) it was 94.6% (active). The growth inhibition in assay [3] (setting [7]) is 63%; in assay [3] (setting [8]), 99% (active); in assay [3] (at 50.0 µM) it was 98.2% (active); in assay [4] (setting [7]), 13%; in assay [4] (setting [8]), 25%; in assay [4] (at 50.0 µM), 87.1% (active). The growth inhibition was 0% in assay [5] (setting [7]); 3% in assay [5] (setting [8]); 91% (active) in assay [5] (at 50.0 µM); 20% in assay [6] (setting [7]); 99% (active) in assay [6] (setting [8]); 88% (active) in assay [6] (at 50.0 µM).
Turning to `CCOc1ccc2nc(NC(=O)c3c/c(=N\NC(=O)C[N+](C)(C)C)c4ccc(O)cc4o3)sc2c1`, the growth inhibition in assay [1] (setting [7]) was 57%; in assay [1] (setting [8]), 64%; in assay [1] (at 50.0 µM), 99.3% (active); in assay [2] (setting [7]), 28%; in assay [2] (setting [8]), 53%; in assay [2] (at 50.0 µM), 99.6% (active). For the same compound, the growth inhibition in assay [3] (setting [7]) was 33%; in assay [3] (setting [8]) it was 65%; in assay [3] (at 50.0 µM), 99.3% (active); in assay [4] (setting [7]), 13%; in assay [4] (setting [8]), 61%; in assay [4] (at 50.0 µM), 98.6% (active). In addition, the growth inhibition in assay [5] (setting [7]) is 62%; in assay [5] (setting [8]) it was 62%; in assay [5] (at 50.0 µM), 99.3% (active); in assay [6] (setting [7]) it was 41%; in assay [6] (setting [8]), 52%; in assay [6] (at 50.0 µM) it was 99.2% (active).
Consider `O=Nc1c(-c2c[nH]c3ccccc23)[nH]c2ccccc12`, for which the growth inhibition in assay [1] (setting [7]) was 8%; in assay [1] (setting [8]) it was 60%; in assay [1] (at 50.0 µM), 51.1%; in assay [2] (setting [7]), 7%; in assay [2] (setting [8]), 44%; in assay [2] (at 50.0 µM) it was 24.2%. The growth inhibition was 13% in assay [3] (setting [7]); 56% in assay [3] (setting [8]); 16% in assay [3] (at 50.0 µM); -8% in assay [4] (setting [7]); 33% in assay [4] (setting [8]); 16.9% in assay [4] (at 50.0 µM). Also, the growth inhibition is 13% in assay [5] (setting [7]); 84% (active) in assay [5] (setting [8]); 69% in assay [5] (at 50.0 µM); 12% in assay [6] (setting [7]); 53% in assay [6] (setting [8]); 26.1% in assay [6] (at 50.0 µM).
As for `O=C(NCC#CCO)C(F)(F)F`, the growth inhibition is -15% in assay [1] (setting [7]); -1% in assay [1] (setting [8]); -0.9% in assay [1] (at 50.0 µM); -14% in assay [2] (setting [7]); -18% in assay [2] (setting [8]); 13.2% in assay [2] (at 50.0 µM). The growth inhibition in assay [3] (setting [7]) is -3%; in assay [3] (setting [8]), -8%; in assay [3] (at 50.0 µM), 11.7%; in assay [4] (setting [7]), 3%; in assay [4] (setting [8]) it was 9%; in assay [4] (at 50.0 µM) it was 47.8%. Besides, the growth inhibition was -21% in assay [5] (setting [7]); -5% in assay [5] (setting [8]); 11.1% in assay [5] (at 50.0 µM); -5% in assay [6] (setting [7]); -10% in assay [6] (setting [8]); 45.1% in assay [6] (at 50.0 µM).
For `Oc1cc2ccccc2cc1O`, the growth inhibition was 6% in assay [1] (setting [7]); 90% (active) in assay [1] (setting [8]); 95.5% (active) in assay [1] (at 50.0 µM); 5% in assay [2] (setting [7]); 77% (active) in assay [2] (setting [8]); 86% (active) in assay [2] (at 50.0 µM). Besides, the growth inhibition in assay [3] (setting [7]) was 2%; in assay [3] (setting [8]) it was 88% (active); in assay [3] (at 50.0 µM), 93.8% (active); in assay [4] (setting [7]) it was 3%; in assay [4] (setting [8]), 90% (active); in assay [4] (at 50.0 µM) it was 92.4% (active). For the same compound, the growth inhibition in assay [5] (setting [7]) was 5%; in assay [5] (setting [8]) it was 92% (active); in assay [5] (at 50.0 µM), 96.1% (active); in assay [6] (setting [7]), 5%; in assay [6] (setting [8]), 93% (active); in assay [6] (at 50.0 µM), 96% (active).
As for `COc1cc2c(cc1OC)C(=O)C(C)(c1ccccc1)NC2` (configuration not stated), the growth inhibition in assay [1] (setting [7]) is 20%; in assay [1] (setting [8]), 2%; in assay [1] (at 50.0 µM) it was 91.9% (active); in assay [2] (setting [7]), 9%; in assay [2] (setting [8]), 42%; in assay [2] (at 50.0 µM) it was 98.8% (active). In addition, the growth inhibition is 3% in assay [3] (setting [7]); -1% in assay [3] (setting [8]); 92.4% (active) in assay [3] (at 50.0 µM); 10% in assay [4] (setting [7]); 56% in assay [4] (setting [8]); 99.5% (active) in assay [4] (at 50.0 µM). Further, the growth inhibition in assay [5] (setting [7]) was 2%; in assay [5] (setting [8]), 31%; in assay [5] (at 50.0 µM) it was 97.3% (active); in assay [6] (setting [7]) it was 4%; in assay [6] (setting [8]), -3%; in assay [6] (at 50.0 µM) it was 97.8% (active).
Turning to `O=C(Cc1ccccc1)NNc1nc(NNC(=O)c2ccncc2)nc(Nc2ccccc2)n1`, the growth inhibition in assay [1] (setting [7]) was 11%; in assay [1] (setting [8]), 18%; in assay [1] (at 50.0 µM) it was 26%; in assay [2] (setting [7]), -9%; in assay [2] (setting [8]), 11%; in assay [2] (at 50.0 µM), 10.4%. Also, the growth inhibition in assay [3] (setting [7]) is 12%; in assay [3] (setting [8]), 11%; in assay [3] (at 50.0 µM), 33.3%; in assay [4] (setting [7]), -10%; in assay [4] (setting [8]), 21%; in assay [4] (at 50.0 µM) it was -2.6%. The growth inhibition was -10% in assay [5] (setting [7]); 19% in assay [5] (setting [8]); 36.6% in assay [5] (at 50.0 µM); 13% in assay [6] (setting [7]); 25% in assay [6] (setting [8]); 51.1% in assay [6] (at 50.0 µM).
Turning to `CN(C)C(=O)/C=C/c1c[nH]c(=O)[nH]c1=O`, the growth inhibition in assay [1] (setting [7]) is -146%; in assay [1] (setting [8]), -149%; in assay [1] (at 50.0 µM), -5.65%; in assay [2] (setting [7]), -47%; in assay [2] (setting [8]), -49%; in assay [2] (at 50.0 µM) it was -2.3%. Moreover, the growth inhibition is -63% in assay [3] (setting [7]); -68% in assay [3] (setting [8]); 1.05% in assay [3] (at 50.0 µM); -58% in assay [4] (setting [7]); -64% in assay [4] (setting [8]); 19.1% in assay [4] (at 50.0 µM). The growth inhibition in assay [5] (setting [7]) was -73%; in assay [5] (setting [8]) it was -78%; in assay [5] (at 50.0 µM), -3.35%; in assay [6] (setting [7]), -149%; in assay [6] (setting [8]) it was -119%; in assay [6] (at 50.0 µM), 2.75%.
Regarding `O=[N+]([O-])c1ccccc1NC1CCN(CCCC2(c3ccc(F)cc3)OCCO2)CC1`, the growth inhibition in assay [1] (setting [7]) was 11%; in assay [1] (setting [8]), 96% (active); in assay [1] (at 50.0 µM), 99% (active); in assay [2] (setting [7]) it was 7%; in assay [2] (setting [8]), 94% (active); in assay [2] (at 50.0 µM), 98% (active). Further, the growth inhibition is 16% in assay [3] (setting [7]); 99% (active) in assay [3] (setting [8]); 98.6% (active) in assay [3] (at 50.0 µM); 9% in assay [4] (setting [7]); 94% (active) in assay [4] (setting [8]); 93.3% (active) in assay [4] (at 50.0 µM). The growth inhibition in assay [5] (setting [7]) was 10%; in assay [5] (setting [8]) it was 97% (active); in assay [5] (at 50.0 µM), 41.4%; in assay [6] (setting [7]) it was 11%; in assay [6] (setting [8]), 94% (active); in assay [6] (at 50.0 µM), 98.7% (active).

The values are drawn from PubChem BioAssay (NCI).
